According to PubChem BioAssay (EPA / NIEHS):
Where a structure was tested more than once in an assay, its records may differ in their call. Calls of active or inactive are those of the source. The calls were made as follows: active = hit-call score of the fitted dose curve at least 0.9, where 1 is the maximum; inactive = score below 0.9.

Test: ATG_AP_1_CIS: Attagene CIS-FACTORIAL HepG2 Assay for human Activator Protein 1 (AP-1) (AID 2282931)
Conditions: HepG2 Attagene cis-factorial AP-1 reporter mRNA; actives raise or lower the signal
Method: ATG_CIS is a cell-based, multiplexed-readout assay that uses HepG2, a human liver cell line, with measurements taken at 24 hours after chemical dosing in a 24-well plate.ATG_AP_1_CIS is one of 52 assay component(s) measured or calculated from the ATG_CIS assay. It is designed to make measurements of mRNA induction, a form of inducible reporter, as detected with fluorescence intensity signals by Reverse transcription polymerase chain reaction (RT-PCR) and Capillary electrophoresis technology.Data from the assay component ATG_AP_1_CIS was analyzed into 1 assay endpoint. This assay endpoint, ATG_AP_1_CIS, was analyzed with bidirectional fitting relative to DMSO as the negative control and baseline of activity. Using a type of inducible reporter, measures of mRNA for gain or loss-of-signal activity can be used to understand the reporter gene at the transcription factor-level as they relate to the gene FOS and JUN. Furthermore, this assay endpoint can be referred to as a primary readout, because this assay has produced multiple assay endpoints where this one serves a reporter gene function. To generalize the intended target to other relatable targets, this assay endpoint is annotated to the dna binding intended target family, where the subfamily is basic leucine zipper.
Human liver HepG2 cells are transiently transfected with multiple reporter transcription units (MRTUs) in 6-well plates using FuGene 6 reagent (Roche; 3 ml FuGene/1 mg DNA). The MRTU constructs are regulated by a cis-regulating element (promoter). […] A major difference between the CIS and TRANS system is that in CIS activities of endogenous TFs are measured, whereas the TRANS assay evaluates changes in activities of exogenous, chimeric NR-Gal4 proteins. […] At the end of 24 hour incubation, total RNA was isolated using TriZol reagent (Invitrogen). The isolated RNA is then reverse-transcribed using oligo(dT) primer and Mo-MLV reverse transcriptase (Invitrogen) with DNAse I (Ambion) treatment for 30 min. The one-tenth of the produced cDNA was amplified by PCR using Taq DNA polymerase (Invitrogen) and two reporter sequence-specific primers. The PCR products were fluorescently labeled by primer extension with 6-arboxyfluorescein (6-FAM) 5'-labeled reporter sequence-specific primer (2 min at 95 C, 20 s at 68 C and 10 min at 72 C) and these products were digested with 5U of HpaI (New England Biolabs) for 2h at 37 C. The fragments were purified using Qiaquick PCR columns (Qiagen), analyzed on an ABI 3130xL genetic analyzer (Applied Biosystems) with peak positions identified by using a set of X-rhodamine (ROX)-labeled MapMarker1000 molecular weight standards (BioVentures). The raw capillary electrophoresis data was processed using Attagraph software (Attagene).

**Q.** Which outcome does the source give for CCCCCCS here?
**A.** inactive

**Q.** With C#C[C@]1(O)CC[C@H]2[C@@H]3CCc4cc(OC)ccc4[C@H]3CC[C@@]21C as the compound, how does the outcome read?
**A.** inactive

**Q.** For c1ccc(-c2ccccc2-c2ccccc2)cc1, which AC50 is on record?
**A.** 58.7 µM (active)

**Q.** Which outcome does the source give for O=C(OCCOCCOCCOC(=O)c1ccccc1)c1ccccc1 here?
**A.** inactive

**Q.** For FC1CC(F)(F)C(F)(F)C1(F)F (stereo not given), which outcome is on record?
**A.** inactive

**Q.** With C=C(C)C(=O)OCC(F)(F)C(F)(F)C(F)(F)C(F)(F)C(F)(F)C(F)(F)C(F)(F)F as the compound, how does the outcome read?
**A.** inactive

**Q.** Which AC50 does the source give for C=CC(=O)OCC(F)(F)C(F)(F)C(F)(F)C(F)(F)COC(=O)C=C here?
**A.** 50 µM (active)

**Q.** Which outcome does the source give for CC(=O)Nc1ccc(N=Nc2cc(C)ccc2O)cc1 here?
**A.** inactive

**Q.** For C(=C(c1ccccc1)c1ccccc1)c1ccccc1, which AC50 is on record?
**A.** 36.7 µM (active)

**Q.** With CCCCCCCOC(=O)c1ccccc1C(=O)OCCCCCCC as the compound, how does the outcome read?
**A.** inactive

**Q.** With Oc1ccc(Nc2ccccc2)cc1 as the compound, how does the outcome read?
**A.** inactive

**Q.** For CCCCNc1ccccc1, which outcome is on record?
**A.** inactive

**Q.** For O=C(O)C(F)(F)C(F)(F)C(F)(F)C(F)(F)C(F)(F)C(F)(F)C(F)(F)C(F)(F)C(F)(F)C(F)(F)C(F)(F)C(F)(F)C(F)(F)F, which AC50 is on record?
**A.** 42.8 µM (active)

**Q.** With OCCCC(F)(F)C(F)(F)C(F)(F)F as the compound, how does the outcome read?
**A.** inactive

**Q.** For FC(F)(Br)C(F)(F)C(F)(F)C(F)(F)C(F)(F)C(F)(F)Br, which outcome is on record?
**A.** inactive

**Q.** Which outcome does the source give for Nc1ccc([N+](=O)[O-])cc1O here?
**A.** inactive

**Q.** For C=C(C)C(=O)OCCC(F)(F)C(F)(F)C(F)(F)C(F)(F)C(F)(C(F)(F)F)C(F)(F)F, which outcome is on record?
**A.** inactive

**Q.** Which outcome does the source give for O=C(CC(=O)C(F)(F)C(F)(F)F)C(F)(F)F here?
**A.** inactive

**Q.** What about the AC50 of the same compound?
**A.** 150 µM (active)

**Q.** For O=C(Cl)C(F)(F)C(F)(F)C(F)(F)C(F)(F)C(F)(F)C(F)(F)C(F)(F)C(F)(F)F, which AC50 is on record?
**A.** 16.1 µM (active)

**Q.** With Nc1cc(Cl)c(N)c(Cl)c1 as the compound, how does the outcome read?
**A.** inactive

**Q.** Which outcome does the source give for OCCCC(F)(F)C(F)(F)C(F)(F)C(F)(F)C(F)(F)C(F)(F)C(F)(F)F here?
**A.** inactive

**Q.** Which outcome does the source give for CCC(=O)OCCc1ccccc1 here?
**A.** inactive

**Q.** For OCC(F)(F)C(F)(F)C(F)(F)C(F)(F)C(F)(F)C(F)F, which outcome is on record?
**A.** inactive

**Q.** For OCC(F)(F)C(F)(F)C(F)(F)C(F)(F)C(F)(F)C(F)(F)F, which outcome is on record?
**A.** inactive

**Q.** Which outcome does the source give for O=C(O)C(F)(F)C(F)(F)OC(F)(F)F here?
**A.** inactive

**Q.** Which outcome does the source give for CC/C=C\CCOC(C)=O here?
**A.** inactive

**Q.** For CCO[Si](CCC(F)(F)C(F)(F)C(F)(F)C(F)(F)C(F)(F)C(F)(F)F)(OCC)OCC, which outcome is on record?
**A.** inactive

**Q.** Which outcome does the source give for FC(F)(F)C(F)(F)C(F)(F)C(F)(F)C(F)(F)C(F)(F)C(F)(F)C(F)(F)F here?
**A.** inactive

**Q.** With Cc1ccc(S(=O)(=O)OCC(F)(F)C(F)(F)C(F)(F)C(F)(F)C(F)(F)C(F)F)cc1 as the compound, how does the outcome read?
**A.** inactive

**Q.** Which outcome does the source give for FC(F)(F)C(F)(F)CNCC(F)(F)C(F)(F)F here?
**A.** inactive

**Q.** For CN(C)Cc1ccccc1O, which outcome is on record?
**A.** inactive

**Q.** With CC(C)=CCCC(C)CCOC(=O)C(C)C (stereo not given) as the compound, how does the outcome read?
**A.** inactive

**Q.** With O=C(C=Cc1ccccc1)OCC=Cc1ccccc1 as the compound, how does the outcome read?
**A.** inactive

**Q.** Which outcome does the source give for CCc1c(Br)c(Br)c(Br)c(Br)c1Br here?
**A.** inactive

**Q.** With CS(C)(=O)=O as the compound, how does the outcome read?
**A.** inactive

**Q.** Which outcome does the source give for CC/C=C\CCOC(=O)c1ccccc1 here?
**A.** inactive

**Q.** With Nc1ccc(Oc2cccc(Oc3ccc(N)cc3)c2)cc1 as the compound, how does the outcome read?
**A.** inactive

**Q.** Which outcome does the source give for FC(F)(F)C(F)(F)C(F)(F)C(F)(F)C(F)(F)C(F)(F)CCS here?
**A.** inactive

**Q.** With O=C(O)C(F)(F)C(F)(F)C(F)(F)C(F)(F)C(F)(F)C(F)(F)C(F)(F)C(F)(F)C(F)(F)C(F)F as the compound, how does the AC50 read?
**A.** 26.6 µM (active)
